From PubChem BioAssay (NCATS)
Results filed as inconclusive are left out. A number with no mark means an inactive call. The source made the active and inactive calls. Calls follow the shape of the dose curve; as a rule, active = well fitted inhibition curve with a large enough effect; inconclusive = small, poorly fitted or top-dose-only effect, or effect the other way; inactive = no such curve, though single readings can be large or run the other way.

Assay: Quantitative high throughput screen for delayed death inhibitors of the malarial parasite plastid, 96 hour incubation (AID 488745); also: nearly all actives have a fitted effect of over 70% in size
Conditions: Plasmodium falciparum growth; series mostly up to 28.7 µM; activity change, negative = inhibition: at the top concentration
From the text: NIH Molecular Libraries Probe Production Network [MLPCN]
NIH Chemical Genomics Center [NCGC]
Assay Provider: David Fidock and Eric Ekland, Columbia University
The goal of this screen is to discover new antimalarial compounds that act by inhibiting the development of the apicoplast in the malarial parasite Plasmodium falciparum. The biochemical processes that make this organelle essential for erythrocytic stage parasites are not well understood. However, antibiotics such as azithromycin and tetracycline, which target the apicoplast translational machinery, have a potent antimalarial effect.
We have developed a cell-based assay that measures parasite growth based on the expression of an integrated copy of a firefly luciferase reporter. To detect small molecules that cause this 'delayed death' phenotype, erythrocytes infected with the luciferase-expressing parasites were incubated with compounds for either one or two generations, corresponding to 48 and 96 hours, respectively. Compounds that inhibit parasite growth in the second generation, but not the first, should be enriched in antimalarials that target the apicoplast. Growth inhibition is detected by a decrease in luciferase activity
Four microliters of culture medium (RPMI 1640 with 0.5% w/v Albumax (GIBCO), 24 mM sodium bicarbonate and 10 ug/mL gentamycin) were dispensed by a Multi-drop Combi into white solid 1536-well plates (Grenier) and 23 nL compound was added by a pin tool. Four microliters of infected erythrocytes (2% hematocrit, 0.1% parasitemia final concentration) in culture medium were dispensed and the plates incubated for 96 hours at 37 C in 5% CO2. Two microliters of luciferase detection reagent was added and luminescence was detected by a ViewLux (PerkinElmer) reader
% is scaled to controls: 0 for no effect and ±100 for the full control effect; potency is read from the fitted curve at half-maximal effect.

SMILES	activity change, negative = inhibition [%]	Potency
CCN1/C(=C/C(C)=O)Sc2ccc(OC)cc21	8.4	
O=C(Nc1cccc(C(=O)Nc2ccc(S(=O)(=O)O)c3cc(S(=O)(=O)O)cc(S(=O)(=O)O)c23)c1)Nc1cccc(C(=O)Nc2ccc(S(=O)(=O)O)c3cc(S(=O)(=O)O)cc(S(=O)(=O)O)c23)c1	10	
CN1CCC[C@H]1c1cccnc1	-2.36	
N#C/C(=C\c1ccc(O)c(O)c1)C(=O)NCc1ccccc1	-6.46	
Cc1ccccc1CNc1ncnc2c1ncn2C1OC(CO)C(O)C1O (stereo not given)	28.1	
CCCCCCCCCCCCCCCCCC(=O)NCC(COP(=O)([O-])OCC[N+](C)(C)C)OCC (stereo not given)	2.47	
O=C(O)CCCC[C@@H]1CCSS1	16.2	
C=C[C@@H]1CN2CC[C@@H]1C[C@H]2[C@H](O)c1ccnc2ccc(OC)cc12		32.9 nM (active)
CC(=O)N[C@H](C(=O)O)C(C)(C)SN=O	20.6	
C[C@@H](CN1CCC(Cc2ccccc2)CC1)[C@@H](O)c1ccc(O)cc1	4.57	
CC(=O)SCC[N+](C)(C)C	-12.4	
O=c1[nH]c2cc([N+](=O)[O-])c([N+](=O)[O-])cc2[nH]c1=O	-10.2	
O=C(c1cc(O)c(O)c([N+](=O)[O-])c1)c1ccccc1F	-3.12	
N#C/C(=C\c1c[nH]c2ccccc12)C(=O)c1ccc(O)c(O)c1	-8.73	
O=C(O)CC[C@@H](C(=O)O)N1C(=O)c2ccccc2C1=O	16.8	
S=C(S)OC1CC2CC1C1CCCC21 (stereo not given)	-2.89	
NCCSSCCN	-6.06	
CCCN(CC1CC1)c1nc(C)nc(Nc2c(Cl)cc(Cl)cc2Cl)c1Cl		2330 nM (active)
O=C(O)/C=C/C(O)c1ccc(Cl)cc1 (stereo not given)	-0.646	
COc1ccccc1CNCCCCCCNCCCCCCCCNCCCCCCNCc1ccccc1OC		1040 nM (active)

SMILES	activity change, negative = inhibition [%]	Potency
CN[C@H](CC(C)C)C(=O)N[C@H]1C(=O)N[C@@H](CC(N)=O)C(=O)N[C@H]2C(=O)N[C@H]3C(=O)N[C@H](C(=O)N[C@H](C(=O)O)c4cc(O)cc(O)c4-c4cc3ccc4O)[C@H](O)c3ccc(c(Cl)c3)Oc3cc2cc(c3O[C@@H]2O[C@H](CO)[C@@H](O)[C@H](O)[C@H]2O[C@H]2C[C@](C)(N)[C@H](O)[C@H](C)O2)Oc2ccc(cc2Cl)[C@H]1O	-2.78	
Clc1ccc(N2CCN(Cc3c[nH]c4ncccc34)CC2)cc1	-19.7	
CC[C@@H](C)[C@H]1O[C@]2(CC[C@@H]1C)C[C@@H]1C[C@@H](C/C=C(\C)[C@@H](O[C@H]3C[C@H](OC)[C@@H](O[C@H]4C[C@H](OC)[C@@H](O)[C@H](C)O4)[C@H](C)O3)[C@@H](C)/C=C/C=C3\CO[C@@H]4[C@H](O)C(C)=C[C@@H](C(=O)O1)[C@]34O)O2		117 nM (active)
COc1cc(OC)c(/C=C2/C(=O)Nc3ccccc32)c(OC)c1	1.04	
O=S(=O)(c1cccc2c(I)cccc12)N1CCCNCC1	18.3	
COc1cc2c(CCNC(C)=O)c[nH]c2cc1Cl	8.81	
O=C(O)c1cc(=O)c2c(Cl)cc(Cl)cc2[nH]1	-11.9	
N.N.O=C(O)C1(C(=O)O)CCC1.[Pt]	-2.51	
CC12C(=O)OC(=O)C1(C)C1CCC2O1 (stereo not given)		3290 nM (active)
O=C(O)CNC(=O)C(CS)Cc1ccccc1 (stereo not given)	2.62	
CO/N=C(\C(=O)N[C@@H]1C(=O)N2C(C(=O)O)=C(COC(C)=O)CS[C@H]12)c1csc(N)n1 (stereo in doubt)	-0.0517	
O=C1O/C(=C/Br)CCC1c1cccc2ccccc12 (stereo not given)	-23.8	
Ic1ccc(N2CCN(Cc3c[nH]c4ncccc34)CC2)cc1	-18.8	
Fc1ccc(C(OCCCc2cnc[nH]2)c2ccc(F)cc2)cc1		2620 nM (active)
CCCCCCCCCCCCCCCCCCNC(=O)OCC(COP(=O)([O-])OCC[n+]1ccsc1)OC (stereo not given)	-3.62	
COc1ccccc1N1CCN(CCCCNS(=O)(=O)c2cccc3c(N(C)C)cccc23)CC1	-6.89	
Cn1c(=O)c2[nH]c(-c3ccccc3)nc2n(C)c1=O	10.2	
CCCCCCCCCCCCCCCC(=O)NCC(COP(=O)([O-])OCC[N+](C)(C)C)OCC (stereo not given)	1.64	
CC(COc1ccc(/C=C/c2ccccc2)cc1)[N+](C)(C)C (stereo not given)		2080 nM (active)
O=C(O)CC1CCCc2ccccc2C1O (stereo not given)	21.3	
